From PubChem BioAssay (NCATS)
Results filed as inconclusive are left out. The source made the active and inactive calls. Calls follow the shape of the dose curve; as a rule, active = well fitted curve in the direction sought with a large enough effect; inconclusive = small, poorly fitted or top-dose-only effect, or another doubt; inactive = no such curve, though single readings can be large; an effect the other way counts as inactive or inconclusive. Non-standard residues stand in square brackets, D forms with d. Residues, ends and D or L forms follow the SMILES beside them. *: point of attachment. Nva = CCC[C@H](N)C(=O)O; Cbz = O=C(OCc1ccccc1)*

What was measured:
[1] = Quantitative High-Throughput drug screen in 47 multiple myeloma cell lines against the NCATS MIPE library collection: KHM11_PLB cell viability assay (AID 1918962); also: nearly all actives have a fitted effect of over 35% in size
Method in brief: (§1)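 Inhibition of cell viability is measured here. Each line was plated at 500 cells per well, treated with MIPE 4.0 drugs, kept 48 hours at 37C, then assayed for ATP content by CellTiter-Glo luminescence.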

[2] = Quantitative High-Throughput drug screen in 47 multiple myeloma cell lines against the NCATS MIPE library collection: JIM3_ECACC cell viability assay (AID 1918963; also: nearly all actives have a fitted effect of over 35% in size)
Method in brief: as §1

[3] = Quantitative High-Throughput drug screen in 47 multiple myeloma cell lines against the NCATS MIPE library collection: JIM1_ECACC cell viability assay (AID 1918964)
Method in brief: (§2)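 Relative luminescence from CellTiter-Glo served as the viability signal, referenced to DMSO-treated (100%) and cell-free medium (0%) controls. Treatment lasted 48 hours at 37C with 500 cells per well.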

[4] = Quantitative High-Throughput drug screen in 47 multiple myeloma cell lines against the NCATS MIPE library collection: INA6_PLB cell viability assay (AID 1918965; also: nearly all actives have a fitted effect of over 55% in size)
Method in brief: (§3)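 qHTS of the MIPE 4.0 collection: 500 myeloma cells/well, 48 h drug exposure at 37C in 5% CO2, then CellTiter-Glo for 5 min at room temperature before luminescence reading.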

[5] = Quantitative High-Throughput drug screen in 47 multiple myeloma cell lines against the NCATS MIPE library collection: JJN3_DSMZ cell viability assay (AID 1918966; also: nearly all actives have a fitted effect of over 50% in size)
Method in brief: as §2

[6] = Quantitative High-Throughput drug screen in 47 multiple myeloma cell lines against the NCATS MIPE library collection: H1112_PLB cell viability assay (AID 1918967; also: nearly all actives have a fitted effect of over 30% in size)
Method in brief: as §2

[7] = Quantitative High-Throughput drug screen in 47 multiple myeloma cell lines against the NCATS MIPE library collection: Karpas25_ECACC cell viability assay (AID 1918968; also: nearly all actives have a fitted effect of over 35% in size)
Method in brief: as §2

[8] = Quantitative High-Throughput drug screen in 47 multiple myeloma cell lines against the NCATS MIPE library collection: KMS27_JCRB cell viability assay (AID 1918970); settings: KMS27 myeloma cells, CellTiter-Glo ATP viability, 48 h; viability (% of DMSO): at 45.8 µM (top of the series); also: nearly all actives have a fitted effect of over 30% in size
Method in brief: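 CellTiter-Glo luminescence after 48 h drug exposure at 37 °C; 500 cells/well, 1536-well format, pin-tool compound addition; DMSO = 100%, media-only = 0% viability.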

[9] = Quantitative High-Throughput drug screen in 47 multiple myeloma cell lines against the NCATS MIPE library collection: KMS12BM_JCRB cell viability assay (AID 1918971); also: nearly all actives have a fitted effect of over 35% in size
Method in brief: (§4)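 Viability readout: CellTiter-Glo luminescence following 5 min room-temperature incubation with reagent. Prior exposure: 48 h, 37C, humidified 5% CO2, 500 cells per well.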

[10] = Quantitative High-Throughput drug screen in 47 multiple myeloma cell lines against the NCATS MIPE library collection: KMS12PE_JCRB cell viability assay (AID 1918972); also: nearly all actives have a fitted effect of over 30% in size
Method in brief: as §3

[11] = Quantitative High-Throughput drug screen in 47 multiple myeloma cell lines against the NCATS MIPE library collection: KMS20_JCRB cell viability assay (AID 1918973); also: nearly all actives have a fitted effect of over 45% in size
Method in brief: as §2

[12] = Quantitative High-Throughput drug screen in 47 multiple myeloma cell lines against the NCATS MIPE library collection: KMS26_JCRB cell viability assay (AID 1918975); also: nearly all actives have a fitted effect of over 45% in size
Method in brief: as §4

[13] = Quantitative High-Throughput drug screen in 47 multiple myeloma cell lines against the NCATS MIPE library collection: MMM1_PLB cell viability assay (AID 1918976); also: nearly all actives have a fitted effect of over 35% in size
Method in brief: (§5)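 Viability after 48 h drug exposure was measured as ATP-dependent luminescence. Cells, 500 per well, sat at 37 °C under 5% CO2; DMSO wells set 100%, media-only wells 0%.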

[14] = Quantitative High-Throughput drug screen in 47 multiple myeloma cell lines against the NCATS MIPE library collection: MOLP8_DSMZ cell viability assay (AID 1918977); also: nearly all actives have a fitted effect of over 45% in size
Method in brief: as §5

[15] = Quantitative High-Throughput drug screen in 47 multiple myeloma cell lines against the NCATS MIPE library collection: NCIH929_DSMZ cell viability assay (AID 1918978); also: nearly all actives have a fitted effect of over 35% in size
Method in brief: as §5

[16] = Quantitative High-Throughput drug screen in 47 multiple myeloma cell lines against the NCATS MIPE library collection: MM1S_ATCC cell viability assay (AID 1918980); also: nearly all actives have a fitted effect of over 45% in size
Method in brief: as §5

[17] = Quantitative High-Throughput drug screen in 47 multiple myeloma cell lines against the NCATS MIPE library collection: MM1R_ATCC cell viability assay (AID 1918981); also: nearly all actives have a fitted effect of over 35% in size
Method in brief: as §5

[18] = Quantitative High-Throughput drug screen in 47 multiple myeloma cell lines against the NCATS MIPE library collection: LP1_DSMZ cell viability assay (AID 1918982); also: nearly all actives have a fitted effect of over 35% in size
Method in brief: as §5

[19] = Quantitative High-Throughput drug screen in 47 multiple myeloma cell lines against the NCATS MIPE library collection: OCIMY1_PLB cell viability assay (AID 1918979); also: nearly all actives have a fitted effect of over 35% in size
Method in brief: as §5
Potency is read from the fitted curve at half-maximal effect.

c1ccc(CNc2nc(NCc3ccccc3)c3ccccc3n2)cc1
active: Potency [1] 8.33 µM | Potency [2] 16.6 µM | Potency [3] 8.33 µM | Potency [4] 7.43 µM | Potency [5] 23.5 µM | Potency [6] 11.8 µM | Potency [7] 5.9 µM | Potency [8] 5.9 µM | Potency [9] 29.6 µM | Potency [10] 5.9 µM | Potency [11] 8.33 µM | Potency [12] 26.4 µM | Potency [13] 16.6 µM | Potency [14] 18.7 µM | Potency [15] 8.33 µM | Potency [16] 8.33 µM | Potency [17] 26.4 µM | Potency [18] 23.5 µM

CCCCCCCCc1ccc(CCC(N)(CO)CO)cc1
active: Potency [1] 8.33 µM | Potency [2] 13.2 µM | Potency [3] 5.9 µM | Potency [4] 8.33 µM | Potency [5] 18.7 µM | Potency [6] 18.7 µM | Potency [7] 5.9 µM | Potency [8] 6.62 µM | Potency [9] 14.8 µM | Potency [10] 7.43 µM | Potency [11] 3.72 µM | Potency [12] 16.6 µM | Potency [13] 13.2 µM | Potency [14] 14.8 µM | Potency [19] 23.5 µM | Potency [16] 7.43 µM | Potency [17] 9.35 µM | Potency [18] 13.2 µM

Cn1cc(-c2cnn3c(N)c(Br)c([C@H]4CCCNC4)nc23)cn1
active: Potency [1] 0.526 µM | Potency [2] 1.87 µM | Potency [3] 0.118 µM | Potency [4] 0.662 µM | Potency [5] 0.59 µM | Potency [6] 2.64 µM | Potency [7] 0.662 µM | Potency [8] 1.48 µM | Potency [9] 2.96 µM | Potency [10] 3.72 µM | Potency [11] 1.48 µM | Potency [12] 8.33 µM | Potency [13] 0.662 µM | Potency [14] 0.833 µM | Potency [15] 0.833 µM | Potency [16] 0.332 µM | Potency [17] 0.209 µM

C[C@H](NCc1ccc2c(c1)nc(NC(=O)c1ccc(-c3cn[nH]c3)s1)n2CCc1ccccc1)C(C)(C)C
active: Potency [1] 0.59 µM | Potency [2] 1.48 µM | Potency [3] 0.418 µM | Potency [4] 0.833 µM | Potency [5] 1.18 µM | Potency [6] 1.66 µM | Potency [7] 1.48 µM | Potency [8] 0.418 µM | Potency [9] 2.35 µM | Potency [10] 0.743 µM | Potency [11] 0.935 µM | Potency [12] 1.87 µM | Potency [13] 2.35 µM | Potency [14] 0.59 µM | Potency [15] 1.05 µM | Potency [19] 1.87 µM | Potency [16] 1.66 µM | Potency [17] 1.66 µM | Potency [18] 1.05 µM

COc1cc(C(=O)NC2CCN(C)CC2)ccc1Nc1ncc2c(n1)N(C1CCCC1)CCC(=O)N2C(C)C
active: Potency [1] 14.8 µM | Potency [2] 20.9 µM | Potency [3] 5.9 µM | Potency [4] 3.72 µM | Potency [5] 8.33 µM | Potency [6] 23.5 µM | Potency [7] 20.9 µM | Potency [8] 5.9 µM | Potency [10] 13.2 µM | Potency [11] 16.6 µM | Potency [15] 10.5 µM | Potency [16] 1.05 µM

CN(CC(=O)N(Cc1ccc(C2CCCCC2)cc1)c1ccc(C(=O)O)c(O)c1)S(=O)(=O)c1c(F)c(F)c(F)c(F)c1F
active: Potency [1] 14.8 µM | Potency [2] 9.35 µM | Potency [3] 3.32 µM | Potency [4] 6.62 µM | Potency [5] 18.7 µM | Potency [6] 18.7 µM | Potency [7] 5.26 µM | Potency [8] 3.32 µM | Potency [9] 29.6 µM | Potency [10] 7.43 µM | Potency [11] 6.62 µM | Potency [12] 20.9 µM | Potency [13] 20.9 µM | Potency [14] 18.7 µM | Potency [15] 4.18 µM | Potency [19] 33.2 µM | Potency [16] 7.43 µM | Potency [17] 8.33 µM | Potency [18] 20.9 µM

CCC[C@@H](C=O)NC(=O)[C@H](CC(C)C)NC(=O)[C@H](CC(C)C)NC(=O)OCc1ccccc1 (Cbz-Leu-Leu-[Nva]-aldehyde)
active: Potency [1] 0.469 µM | Potency [2] 0.935 µM | Potency [3] 0.372 µM | Potency [4] 0.235 µM | Potency [5] 1.18 µM | Potency [6] 0.418 µM | Potency [7] 0.296 µM | Potency [8] 0.332 µM | Potency [9] 1.05 µM | Potency [10] 0.296 µM | Potency [11] 0.187 µM | Potency [12] 1.32 µM | Potency [13] 3.72 µM | Potency [14] 1.18 µM | Potency [19] 0.743 µM | Potency [16] 0.418 µM | Potency [18] 1.32 µM

CC(=O)SCC(Cc1ccccc1)C(=O)NCC(=O)OCc1ccccc1 (configuration not stated)
active: Potency [1] 7.43 µM | Potency [2] 3.72 µM | Potency [3] 2.96 µM | Potency [4] 0.935 µM | Potency [5] 5.9 µM | Potency [6] 1.66 µM | Potency [7] 1.05 µM | Potency [8] 0.662 µM | Potency [9] 2.35 µM | Potency [10] 1.66 µM | Potency [12] 18.7 µM | Potency [13] 7.43 µM | Potency [16] 0.59 µM | Potency [17] 3.72 µM

C=CC(=O)Nc1ccc2ncnc(Nc3ccc(OCc4cccc(F)c4)c(Cl)c3)c2c1
active: Potency [1] 6.62 µM | Potency [2] 0.743 µM | Potency [3] 0.0418 µM | Potency [4] 0.662 µM | Potency [5] 18.7 µM | Potency [6] 1.05 µM | Potency [7] 1.87 µM | viability (% of DMSO) [8] 70.4% | Potency [9] 0.418 µM | Potency [10] 0.0743 µM | Potency [12] 9.35 µM | Potency [13] 18.7 µM | Potency [14] 6.62 µM | Potency [15] 4.18 µM | Potency [19] 14.8 µM | Potency [16] 1.66 µM | Potency [17] 8.33 µM | Potency [18] 5.9 µM
